{
  "source": "PubChem BioAssay (Tox21)",
  "note": "Inconclusive results are not listed. Entries that show only a call come without a potency. Calls of active or inactive are those of the source. Calls follow the shape of the dose curve; as a rule, active = well fitted cell-killing curve with a large enough effect in the repeat runs; inconclusive = weak or mixed curves; inactive = flat fitted curve, though single readings scatter. Potency is read from the fitted curve at half-maximal effect.",
  "data": [
    {"test": "qHTS RealTime-Glo MT Cell Viability Assay in HepG2 cells - 32 hour (AID 1224877); also: nearly all actives have a fitted effect of over 55% in size", "details": "RealTime-Glo luminescence; series mostly up to 76.8 µM", "description": "U.S. Tox21 Program National Center for Advancing Translational Sciences [NCATS] NIH Chemical Genomics Center [NCGC] U.S. Environmental Protection Agency [EPA] National Institutes of Environmental Health Sciences [NIEHS] National Toxicology Program [NTP] U.S. Food and Drug Administration [FDA] Tox21 Assay Overview: Measure of cell viability is critical in the cell-base assay. Analysis of cell viability is necessary for the characterization of cell responses to cytotoxic drugs and environmental stress. A RealTime-Glo MT Cell Viability Assay to monitor cell viability in real time of continues cell culture during 40 hours of compound treatment was used to screen Tox21 10K library compounds in HepG2 cells. The RealTime-Glo MT Cell Viability Assay is a nonlytic, homogeneous, bioluminescent method to measure cell viability in real time using a simple, plate-based method. The assay involves adding NanoLuc luciferase and a cell-permeant prosubstrate to cells in culture. Viable cells reduce the proprietary prosubstrate to generate a substrate for NanoLuc luciferase. This substrate diffuses from cells into the surrounding culture medium, where it is rapidly used by the NanoLuc Enzyme to produce a luminescent signal. The signal correlates with the number of viable cells, making the assay well suited for cytotoxicity studies.\nTox21 Assay Protocol Summary: The mixture of HepG2 cell suspension and reagents were dispensed at 600cells/6 ul/well in 1536-well tissue culture treated black solid bottom plates using a Multidrop dispenser. After the assay plates were incubated at a 37 C/5% CO2 incubator for 5 hours, 23 nL of compounds dissolved in DMSO, positive and negative controls was transferred to the assay plate by a pintool work station. The plates were incubated at 37 C for 40 hours. The luminescence intensity were measured at 0h, 8h, 16h, 24h, 32h and 40h time points using ViewLux plate reader during compound treatment.", "values": [
      {"smiles": "CCCCCOc1ccccc1/C(=C\\SC)n1ccnc1", "Potency": "inactive"},
      {"smiles": "O=CC=C(c1ccccc1)c1ccccc1", "Potency": "inactive"},
      {"smiles": "OCc1c[nH]c2ccccc12", "Potency": "inactive"},
      {"smiles": "Cc1onc(-c2c(Cl)cccc2Cl)c1C(=O)N[C@@H]1C(=O)N2[C@@H]1SC(C)(C)[C@@H]2C(=O)O", "Potency": "inactive"},
      {"smiles": "Clc1ccc2nsnc2c1NC1=NCCN1", "Potency": "inactive"},
      {"smiles": "C=C(C)C(=O)OCC[N+](C)(C)C", "Potency": "inactive"},
      {"smiles": "NC(=O)C1(N2CCCCC2)CCN(CCCN2c3ccccc3CCc3ccc(Cl)cc32)CC1", "Potency": "23.9 µM (active)"},
      {"smiles": "CCCCCCOC(=O)c1ccc(O)cc1", "Potency": "inactive"},
      {"smiles": "C/C=C(\\C)C(=O)OCc1ccccc1", "Potency": "inactive"},
      {"smiles": "CC/C(=C(\\c1ccc(O)cc1)c1ccc(OCCN(C)C)cc1)c1ccccc1", "Potency": "61.8 µM (active)"},
      {"smiles": "O=S1(=O)CC(Cl)(Cl)C(Cl)(Cl)C1", "Potency": "6.16 µM (active)"},
      {"smiles": "C[C@H](CCC(=O)O)[C@H]1CC[C@H]2[C@@H]3CC[C@@H]4C[C@H](O)CC[C@]4(C)[C@H]3CC[C@]12C", "Potency": "inactive"},
      {"smiles": "O=C(N/N=C/c1ccccc1O)c1ccncc1", "Potency": "inactive"},
      {"smiles": "CCCCCCCCCCCC(=O)NCCCN(C)C", "Potency": "38.9 µM (active)"},
      {"smiles": "Cc1cccc(CN2CCN(C(c3ccccc3)c3ccc(Cl)cc3)CC2)c1", "note": "(stereo not given)", "Potency": "inactive"},
      {"smiles": "Oc1cccc2cc3cccc(O)c3c(O)c12", "Potency": "inactive"},
      {"smiles": "Cc1cc(O)c(C(C)(C)C)cc1C(C)(C)C", "Potency": "43.6 µM (active)"},
      {"smiles": "NNc1nc(-c2ccccc2)cs1", "Potency": "inactive"},
      {"smiles": "ON=C1CCCC1", "Potency": "inactive"},
      {"smiles": "CCCCC(CC)COP(=O)(O)OCC(CC)CCCC", "note": "(stereo not given)", "Potency": "inactive"},
      {"smiles": "CCCCc1oc2ccc(NS(C)(=O)=O)cc2c1C(=O)c1ccc(OCCCN(CCCC)CCCC)cc1", "Potency": "9.52 µM (active)"},
      {"smiles": "CCCC1O[C@@H]2C[C@H]3[C@@H]4CCC5=CC(=O)C=C[C@]5(C)[C@H]4[C@@H](O)C[C@]3(C)[C@]2(C(=O)CO)O1", "note": "(stereo not given in full)", "Potency": "inactive"},
      {"smiles": "CC(C)CCCCCCCCCCCCCCC(=O)O", "Potency": "inactive"},
      {"smiles": "Cc1cccc(S(=O)(=O)O)c1C", "Potency": "inactive"},
      {"smiles": "Cc1[nH]nc2c1N=C(c1ccccc1Cl)c1cc([N+](=O)[O-])ccc1N2", "Potency": "inactive"},
      {"smiles": "Nc1c(Cl)cc(Cl)cc1Cl", "Potency": "inactive"},
      {"smiles": "CSc1ccc(C(=O)c2[nH]c(=O)[nH]c2C)cc1", "Potency": "inactive"},
      {"smiles": "CCCCCCCC/C=C\\CCCCCCCCOCCO", "Potency": "inactive"},
      {"smiles": "O=c1c(-c2ccccc2)c1-c1ccccc1", "Potency": "15.1 µM (active)"},
      {"smiles": "Nc1cc(C(F)(F)F)ccc1S", "Potency": "inactive"},
      {"smiles": "CN1CCN(CCC(=O)N2c3ccccc3Sc3ccc(C(F)(F)F)cc32)CC1", "Potency": "26.8 µM (active)"},
      {"smiles": "Cc1[nH]cnc1C[C@H]1CCc2c(C)c3ccccc3n2C1=O", "Potency": "42.6 µM (active)"},
      {"smiles": "Cc1ccc(O)c(C(C)(C)C)c1", "Potency": "inactive"},
      {"smiles": "CC(=O)N1CCN(c2ccc(OC[C@H]3CO[C@](Cn4ccnc4)(c4ccc(Cl)cc4Cl)O3)cc2)CC1", "Potency": "49 µM (active)"},
      {"smiles": "Cc1cc(=O)oc2cc(N(C)C)ccc12", "Potency": "inactive"},
      {"smiles": "CSc1cnc(C)cn1", "Potency": "inactive"},
      {"smiles": "NC(=O)CC[C@@H]1NC(=O)[C@H](Cc2ccccc2)NC(=O)[C@H](Cc2ccc(O)cc2)NC(=O)CCSSC[C@@H](C(=O)N2CCC[C@H]2C(=O)N[C@@H](CCCN=C(N)N)C(=O)NCC(N)=O)NC(=O)[C@H](CC(N)=O)NC1=O", "Potency": "inactive"},
      {"smiles": "O=C(OCC(COC(=O)c1ccccc1)(COC(=O)c1ccccc1)COC(=O)c1ccccc1)c1ccccc1", "Potency": "inactive"},
      {"smiles": "COc1c(C)c2c(c(O)c1C/C=C(\\C)CCC(=O)O)C(=O)OC2", "Potency": "inactive"},
      {"smiles": "[O-][n+]1ccccc1SSc1cccc[n+]1[O-]", "Potency": "0.165 µM (active)"}
    ]}
  ]
}
